Laboratory results from PubChem BioAssay.
Inconclusive results are not listed. Active and inactive are the calls of the source.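 How the source made its calls, unless noted: active means normalized viability below 100% at a tested concentration; inactive means the rest.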

Legend:
[1] = circadian clock period modulators, cell-based, LOPAC library, luminescence reporter (AID 2774; call rule not given here;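 further: values are relative to mean of DMSO wells on each plate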); settings: circadian reporter cells, at 7 µM, actives lie on both sides
[2] = Cy5 fluorescence quenching or enhancement artefacts, artefact control for HCV NS3 helicase inhibitor project, biochemical, LOPAC1280 (AID 687037; call rule not given here); settings: Cy5-DNA-NS3h complex fluorescence interference counterscreen
[3] = test system: Neuropilin-2 / VEGF-C interaction (human); assay: inhibitors of NRP2–VEGF-C binding, biochemical, microplate binding format, z-score (AID 743281; call rule not given here); settings: microplate NRP2/VEGF-C binding assay; stronger effect = lower value
[4] = growth inhibition of DIPG glioma cells, dose response, cell-based, SU-DIPG-XVII, MIPE5.0, CellTiter-Glo, qHTS (AID 1347060; cut-off not given, nearly all actives have AC50 up to about 26 µM;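 on AC50: cells exposed to compound for 48 hours before viability readout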); settings: SU-DIPG-XVII viability, CellTiter-Glo ATP luminescence
[5] = growth inhibition of DIPG glioma cells, dose response, cell-based, SU-DIPG-XIII, MIPE4.0, CellTiter-Glo, qHTS (AID 1347061; cut-off not given, nearly all actives have AC50 up to about 37 µM;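 further: cells exposed to compound for 48 hours before readout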); settings: SU-DIPG-XIII viability, CellTiter-Glo ATP luminescence
[6] = growth inhibition of DIPG glioma cells, dose response, cell-based, JHH-DIPG-1, MIPE4.0, CellTiter-Glo, qHTS (AID 1347062; cut-off not given, nearly all actives have AC50 up to about 27 µM;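 on AC50: cells exposed to compound for two days before readout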); settings: JHH-DIPG-1 viability, CellTiter-Glo ATP luminescence
[7] = growth inhibition of DIPG glioma cells, dose response, cell-based, SU-DIPG-IV, MIPE4.0, CellTiter-Glo, qHTS (AID 1347063; cut-off not given, nearly all actives have AC50 up to about 30 µM;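 further: compound exposure lasted 48 hours before the viability readout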); settings: SU-DIPG-IV viability, CellTiter-Glo ATP luminescence
[8] = growth inhibition of DIPG glioma cells, dose response, cell-based, SU-DIPG-XIII, MIPE5.0, CellTiter-Glo, qHTS (AID 1347064; cut-off not given, nearly all actives have AC50 up to about 23 µM;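 on AC50: cells exposed to compound for 48 hours before the viability read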); settings: SU-DIPG-XIII viability, CellTiter-Glo ATP luminescence
[9] = SU-DIPG-VI glioma cell viability, MIPE4.0 library, CellTiter-Glo luminescence, qHTS (AID 1347066; cut-off not given, nearly all actives have AC50 up to about 30 µM;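 further: cells exposed to compound for 48 hours before readout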); settings: CellTiter-Glo ATP luminescence
[10] = JHH-DIPG-1 glioma cell viability, MIPE5.0 library, CellTiter-Glo luminescence, qHTS (AID 1347067; cut-off not given, nearly all actives have AC50 up to about 26 µM;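 further: cells exposed to compound for 48 hours before readout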); settings: JHH-DIPG-1 glioma viability, CellTiter-Glo ATP luminescence
[11] = SU-DIPG-XXV glioma cell viability, MIPE5.0 library, qHTS (AID 1347068; cut-off not given, nearly all actives have IC50 up to about 30 µM;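 on IC50: cells exposed to compound for 48 hours before viability readout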)
[12] = phospholipid biosynthesis inhibitors in animal cells, primary screen, cell-based, LOPAC library, screen 4 (AID 1347384; call rule not given here); settings: phospholipid biosynthesis inhibition screen, at 10 µM
[13] = biological target: ATP-dependent translocase ABCB1 (Homo sapiens) (UniProt P08183); assay: MDR1 (ABCB1) efflux transporter inhibition, cell-based (AID 377; in the data active means fluorescence slope change above about 50%); settings: MDR1-expressing cells, fluorescent substrate accumulation slope; stronger effect = higher value; concentration not given here
[14] = reducers of polyQ inclusions in PC12 cells, cell-based, NGF-treated PC12, GFPQ80 (AID 1614); settings: PC12 NGF-treated GFP-polyQ80 inclusion reduction;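 further: lower means fewer inclusions and 0 means no inclusions at all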
[15] = viability loss in pontine glioma line – cell-based, SU-DIPG-XXV, MIPE5.0, CellTiter-Glo, qHTS, dose response (AID 1347065; cut-off not given, nearly all actives have AC50 up to about 26 µM;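 further: cells exposed to compound for 48 hours before ATP readout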); settings: CellTiter-Glo ATP luminescence
[16] = ovarian cancer cell viability with rucaparib, profiling panel, oncology-focused library, rucaparib conditional (AID 1508598); settings: patient-derived ovarian cancer cells, CellTiter-Glo viability, 144 h, stronger effect = lower value

Sequence of ATP-dependent translocase ABCB1 (Homo sapiens) (P08183 whole entry, looked up): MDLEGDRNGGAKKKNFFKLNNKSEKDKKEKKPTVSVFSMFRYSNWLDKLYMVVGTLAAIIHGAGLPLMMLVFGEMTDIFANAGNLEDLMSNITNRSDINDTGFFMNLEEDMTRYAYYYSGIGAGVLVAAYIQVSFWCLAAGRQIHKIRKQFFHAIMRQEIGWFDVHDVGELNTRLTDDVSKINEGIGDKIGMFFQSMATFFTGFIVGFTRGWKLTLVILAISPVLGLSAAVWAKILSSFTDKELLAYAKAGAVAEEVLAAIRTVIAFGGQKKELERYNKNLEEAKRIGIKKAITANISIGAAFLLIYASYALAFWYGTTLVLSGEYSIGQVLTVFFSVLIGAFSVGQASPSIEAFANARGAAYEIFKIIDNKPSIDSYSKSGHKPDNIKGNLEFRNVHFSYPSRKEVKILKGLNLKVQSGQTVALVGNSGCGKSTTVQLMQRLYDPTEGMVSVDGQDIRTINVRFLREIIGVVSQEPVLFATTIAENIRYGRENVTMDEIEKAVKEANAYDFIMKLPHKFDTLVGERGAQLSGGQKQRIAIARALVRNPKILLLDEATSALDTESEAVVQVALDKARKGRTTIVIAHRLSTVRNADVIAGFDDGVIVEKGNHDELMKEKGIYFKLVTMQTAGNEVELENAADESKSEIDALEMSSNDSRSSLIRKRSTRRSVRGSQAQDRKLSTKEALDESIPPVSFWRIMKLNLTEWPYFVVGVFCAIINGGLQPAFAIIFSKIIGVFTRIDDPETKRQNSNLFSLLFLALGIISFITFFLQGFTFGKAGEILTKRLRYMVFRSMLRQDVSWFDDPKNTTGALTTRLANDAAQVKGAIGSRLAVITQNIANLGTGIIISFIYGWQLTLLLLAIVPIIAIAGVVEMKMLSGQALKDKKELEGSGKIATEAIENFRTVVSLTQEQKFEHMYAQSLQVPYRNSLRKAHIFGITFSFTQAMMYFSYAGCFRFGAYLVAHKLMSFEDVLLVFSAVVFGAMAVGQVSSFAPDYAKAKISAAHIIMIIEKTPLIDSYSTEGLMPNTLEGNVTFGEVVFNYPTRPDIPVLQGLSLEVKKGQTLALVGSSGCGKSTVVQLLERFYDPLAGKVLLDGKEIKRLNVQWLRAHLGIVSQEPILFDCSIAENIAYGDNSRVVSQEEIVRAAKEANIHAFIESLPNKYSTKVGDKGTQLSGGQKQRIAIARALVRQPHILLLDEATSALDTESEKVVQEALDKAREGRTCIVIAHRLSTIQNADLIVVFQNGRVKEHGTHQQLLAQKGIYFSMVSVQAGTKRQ

With `CCCCc1oc2ccccc2c1C(=O)c1cc(I)c(OCCN(CC)CC)c(I)c1` the period change [1] was 0.145 h (inactive), the fluorescence ratio (interference) [2] was 0.9 (inactive) and the z-score [3] was -0.442 (inactive). For the same compound, the AC50 [4] was 13.2 µM (active), the AC50 [5] was 7.43 µM (active) and the AC50 [6] was 23.5 µM (active). The AC50 [7] was 1.05 µM (active), the AC50 [8] was 13.2 µM (active) and the AC50 [9] was 23.5 µM (active). The AC50 [10] was 16.6 µM (active), the IC50 [11] was 23.5 µM (active) and the outcome [12] was “inactive”.

With `C#C[C@]1(O)CC[C@H]2[C@@H]3CCC4=CC(=O)CC[C@@H]4[C@H]3CC[C@@]21CC` the fluorescence slope change [13] was -2.5% (inactive), the outcome [4] was “inactive” and the outcome [5] was “inactive”. The outcome [6] was “inactive”, the outcome [7] was “inactive” and the outcome [9] was “inactive”. The outcome [10] was “inactive” and the outcome [11] was “inactive”.

In the case of `CN(C)CCOC(c1ccccc1)c1ccccc1`, the inclusion score [14] is reported as 2, the period change [1] is reported as -0.01 h (inactive) and the fluorescence ratio (interference) [2] is reported as 1 (inactive). The z-score [3] was -0.533 (inactive), the outcome [6] was “inactive” and the outcome [8] was “inactive”. For the same compound, the outcome [15] was “inactive”, the outcome [9] was “inactive” and the outcome [10] was “inactive”. The outcome [11] was “inactive” and the outcome [12] was “inactive”.

For `C[C@]12C=CC(=O)C=C1CC[C@@H]1[C@@H]2[C@@H](O)C[C@@]2(C)[C@H]1CC[C@]2(O)C(=O)CO`, the outcome [4] was “inactive”, the outcome [5] was “inactive” and the outcome [6] was “inactive”. For the same compound, the outcome [8] was “inactive” and the outcome [10] was “inactive”.

With `OCCN(CCO)c1nc(N2CCCCC2)c2nc(N(CCO)CCO)nc(N3CCCCC3)c2n1` the inclusion score [14] was 2, the period change [1] was -0.245 h (inactive) and the fluorescence ratio (interference) [2] was 1 (inactive). For the same compound, the AC50 [5] was 20.9 µM (active), the outcome [6] was “inactive” and the AC50 [15] was 18.6 µM (active). The outcome [12] was “inactive”.

In the case of `C[C@@H]1C[C@H]2[C@@H]3CCC4=CC(=O)C=C[C@]4(C)[C@@]3(F)[C@@H](O)C[C@]2(C)[C@@]1(O)C(=O)CO`, the outcome [4] is reported as “inactive”, the outcome [8] is reported as “inactive” and the outcome [15] is reported as “inactive”. For the same compound, the outcome [10] was “inactive” and the outcome [11] was “inactive”.

For `CC1(C)O[C@@H]2C[C@H]3[C@@H]4CCC5=CC(=O)C=C[C@]5(C)[C@@]4(F)[C@@H](O)C[C@]3(C)[C@]2(C(=O)CO)O1`, the outcome [4] was “inactive”, the outcome [5] was “inactive” and the outcome [7] was “inactive”. The outcome [8] was “inactive”, the outcome [15] was “inactive” and the outcome [9] was “inactive”. The outcome [10] was “inactive” and the outcome [11] was “inactive”.

With `CCC(=O)O[C@]1(C(=O)CCl)[C@@H](C)C[C@H]2[C@@H]3CCC4=CC(=O)C=C[C@]4(C)[C@@]3(F)[C@@H](O)C[C@@]21C` the outcome [4] was “inactive”, the outcome [5] was “inactive” and the outcome [6] was “inactive”. The outcome [8] was “inactive”, the outcome [9] was “inactive” and the outcome [10] was “inactive”.

In the case of `CCN(CC)C(=S)SSC(=S)N(CC)CC`, the fluorescence slope change [13] is reported as 81.8% (active), the period change [1] is reported as -0.07 h (inactive) and the fluorescence ratio (interference) [2] is reported as 1 (inactive). The z-score [3] was -0.138 (inactive), the AC50 [4] was 0.934 µM (active) and the AC50 [5] was 0.0105 µM (active). For the same compound, the AC50 [6] was 0.00935 µM (active), the AC50 [7] was 0.0209 µM (active) and the AC50 [8] was 0.934 µM (active). The AC50 [15] was 0.833 µM (active), the AC50 [9] was 0.00372 µM (active) and the AC50 [10] was 0.934 µM (active). For the same compound, the outcome [11] was “inactive”, the outcome [12] was “inactive” and the viability ([16]; at 0.000305 µM, OCI-C5x cells, with rucaparib 10 µM, 100% = cells with rucaparib alone) was 117% (inactive). The viability ([16]; at 0.000305 µM, OCI-C5x cells, without rucaparib) was 126% (inactive), the viability ([16]; at 0.000305 µM, OCI-P5x cells, with rucaparib 20 µM, 100% = cells with rucaparib alone) was 78.8% (active) and the viability ([16]; at 0.000305 µM, OCI-P5x cells, without rucaparib) was 89.7% (active). For the same compound, the viability ([16]; at 0.00122 µM, OCI-C5x cells, with rucaparib 10 µM, 100% = cells with rucaparib alone) was 122% (inactive), the viability ([16]; at 0.00122 µM, OCI-C5x cells, without rucaparib) was 146% (inactive) and the viability ([16]; at 0.00122 µM, OCI-P5x cells, with rucaparib 20 µM, 100% = cells with rucaparib alone) was 76.6% (active). For the same compound, the viability ([16]; at 0.00122 µM, OCI-P5x cells, without rucaparib) was 90.8% (active), the viability ([16]; at 0.00488 µM, OCI-C5x cells, with rucaparib 10 µM, 100% = cells with rucaparib alone) was 117% (inactive) and the viability ([16]; at 0.00488 µM, OCI-C5x cells, without rucaparib) was 130% (inactive). The viability ([16]; at 0.00488 µM, OCI-P5x cells, with rucaparib 20 µM, 100% = cells with rucaparib alone) was 75.9% (active), the viability ([16]; at 0.00488 µM, OCI-P5x cells, without rucaparib) was 86.5% (active) and the viability ([16]; at 0.0195 µM, OCI-C5x cells, with rucaparib 10 µM, 100% = cells with rucaparib alone) was 128% (inactive). For the same compound, the viability ([16]; at 0.0195 µM, OCI-C5x cells, without rucaparib) was 126% (inactive), the viability ([16]; at 0.0195 µM, OCI-P5x cells, with rucaparib 20 µM, 100% = cells with rucaparib alone) was 74.6% (active) and the viability ([16]; at 0.0195 µM, OCI-P5x cells, without rucaparib) was 78.5% (active). For the same compound, the viability ([16]; at 0.0781 µM, OCI-C5x cells, with rucaparib 10 µM, 100% = cells with rucaparib alone) was 120% (inactive), the viability ([16]; at 0.0781 µM, OCI-C5x cells, without rucaparib) was 120% (inactive) and the viability ([16]; at 0.0781 µM, OCI-P5x cells, with rucaparib 20 µM, 100% = cells with rucaparib alone) was 104% (inactive). For the same compound, the viability ([16]; at 0.0781 µM, OCI-P5x cells, without rucaparib) was 131% (inactive), the viability ([16]; at 0.313 µM, OCI-C5x cells, with rucaparib 10 µM, 100% = cells with rucaparib alone) was 135% (inactive) and the viability ([16]; at 0.313 µM, OCI-C5x cells, without rucaparib) was 136% (inactive). For the same compound, the viability ([16]; at 0.313 µM, OCI-P5x cells, with rucaparib 20 µM, 100% = cells with rucaparib alone) was 102% (inactive), the viability ([16]; at 0.313 µM, OCI-P5x cells, without rucaparib) was 129% (inactive) and the viability ([16]; at 1.25 µM, OCI-C5x cells, with rucaparib 10 µM, 100% = cells with rucaparib alone) was 121% (inactive). For the same compound, the viability ([16]; at 1.25 µM, OCI-C5x cells, without rucaparib) was 135% (inactive), the viability ([16]; at 1.25 µM, OCI-P5x cells, with rucaparib 20 µM, 100% = cells with rucaparib alone) was 103% (inactive) and the viability ([16]; at 1.25 µM, OCI-P5x cells, without rucaparib) was 116% (inactive). The viability ([16]; at 5 µM, OCI-C5x cells, with rucaparib 10 µM, 100% = cells with rucaparib alone) was 113% (inactive), the viability ([16]; at 5 µM, OCI-C5x cells, without rucaparib) was 129% (inactive) and the viability ([16]; at 5 µM, OCI-P5x cells, with rucaparib 20 µM, 100% = cells with rucaparib alone) was 110% (inactive). The viability ([16]; at 5 µM, OCI-P5x cells, without rucaparib) was 120% (inactive).

With `C[C@@H]1CC(=O)NN=C1c1ccc(NN=C(C#N)C#N)cc1` the AC50 [7] was 23.5 µM (active), the AC50 [8] was 18.6 µM (active) and the AC50 [15] was 9.34 µM (active).
